Test results from article PMC4552634, “A New Set of Chemical Starting Points with Plasmodium falciparum Transmission-Blocking Potential for Antimalarial Drug Discovery” (PLoS ONE, 2015).
Like-named read-outs stand apart in the source and are kept apart here. The whole screen tested about 13,000 compounds, of which about 3,200 (25%) showed an effect of 50% or more. The list shows a part of the results.

Tested on: P. falciparum stage V gametocytes
Set-up: BacTiter-Glo ATP luminescence viability of purified stage V gametocytes in 384-well plates, per cent inhibition versus DMSO
Settings: 48 h, 5 µM, inhibitor

| SMILES | % Inhibition | % Inhibition (% Inhibition) |
| --- | --- | --- |
| O=C(O)C(F)(F)F.c1cncc(CCNCc2ccc(-c3cccc(-c4nc5ccccc5[nH]4)c3)cc2)c1 [TCMDC-132554] | 4.222% |  |
| COc1ccccc1CCNc1ncc(F)c(N[C@@H](Cc2ccccc2)C(=O)NCCc2ccccc2)n1 [TCMDC-134948] | 4.371% |  |
| CC(C)(C)c1ccc(CN2CCC(NC(=O)c3ccc(-c4ccccc4Cl)s3)CC2)cc1 [TCMDC-134351] | 7.857% |  |
| Cc1ccc(N2C(N)=NC(N)=NC2(C)C)cc1Cl [TCMDC-137708] | -11.46% |  |
| O=C(N[C@@H](CC1CCCCC1)C(=O)NC1CC1)c1ccc(O)c(-c2cccc(C(F)(F)F)c2)c1 [TCMDC-140807] | 9.846% |  |
| COc1ccc2nccc([C@@H](O)CN3CCC(NCc4cc5ccccc5[nH]4)CC3)c2n1 [TCMDC-140670] | 14.92% |  |
| CCc1cccc(-c2cc(=N)n(C)c3nc(N)[nH]c(=O)c23)c1 [TCMDC-137737] | -30.45% |  |
| COc1ccc(Oc2ccccc2CNCC2CCN(CC3CCCCC3)CC2)cc1 [TCMDC-141413] | 81.97% |  |
| O=C(C=Cc1ccccc1C(F)(F)F)NC1CCC(CN2CCC(c3c[nH]c4ccccc34)CC2)CC1 (centres unmarked) [TCMDC-139915] |  | 18.99% |
| O=C(C=Cc1ccccc1Br)NC1CCC(CN2CCC(c3c[nH]c4ccccc34)CC2)CC1 (centres unmarked) [TCMDC-139905] |  | 19.58% |
| CC(C)N1CCC(Oc2ccc(CN3CCN(C(c4ccccc4)c4ccc(Cl)cc4)CC3)cc2)CC1 (stereo not drawn) [TCMDC-132411] | 68.21% |  |
| Cc1[nH]c(C)c(-c2ccc(-c3cccc(Cl)c3)nc2)c(=O)c1Br [TCMDC-136160] | 67.06% |  |
| Nc1ccc(-c2nc3ccc(Oc4ccc5nc(-c6ccc(N)cc6)[nH]c5c4)cc3[nH]2)cc1 [TCMDC-125791] | -25% |  |
| Cc1ccc(O)cc1Nc1ccnc2cc(-c3ccccc3)ccc12 [TCMDC-138295] | -25.3% |  |
| O=[N+]([O-])c1cccc(Nc2cncc(-c3ccc(CO)cc3)c2)c1 [TCMDC-136670] | 46.28% |  |
| O=C(NC(Nc1ccc([N+](=O)[O-])cc1)C(Cl)(Cl)Cl)c1cccc(Cl)c1 (centres unmarked) [TCMDC-124129] | 26.63% |  |
| O=C(Nc1cccc(-c2ccc(-c3nc4ccc(C(F)(F)F)cc4[nH]3)cc2)c1)c1cnc[nH]1 [TCMDC-136938] | -50.65% |  |
| CCOc1c(Br)cc(Br)cc1CNCCCCNc1nc2ccccc2[nH]1 [TCMDC-139968] | 0.6072% |  |
| CCc1ccccc1N1CCN(CCCC(=O)c2ccc(NC(=O)c3cc(Cl)cc(Cl)c3)cc2)CC1 [TCMDC-138229] | -19.19% |  |
| Cc1cccc2[nH]c(-c3cccc(-c4ccc(NC(=O)NC(C)C)cc4)c3)nc12 [TCMDC-133251] | -14.46% |  |
| O=C(C=Cc1ccccc1C(F)(F)F)NC1CCC(CN2CCC(c3c[nH]c4ccccc34)CC2)CC1 (centres unmarked) [TCMDC-139903] |  | 54.81% |
| O=C(/C=C/c1ccccc1Cl)NC1CCC(CN2CCC(c3c[nH]c4ccccc34)CC2)CC1 (centres unmarked) [TCMDC-139714] |  | 34.23% |

| SMILES | % Inhibition | % Inhibition (% Inhibition) |
| --- | --- | --- |
| O=C(C=Cc1cccc(Cl)c1Cl)NC1CCC(CN2CCC(c3c[nH]c4ccccc34)CC2)CC1 (centres unmarked) [TCMDC-139920] |  | -3.877% |
| O=C(CN(c1cccc(C(F)(F)F)c1)S(=O)(=O)c1ccc(Cl)cc1)NCCC(c1ccccc1)c1ccccc1 [TCMDC-136712] | 5.637% |  |
| COc1ccc2nccc([C@@H](O)CN3CCC(NCc4ccc5c(c4)OCCO5)CC3)c2c1 [TCMDC-141123] | 9.641% |  |
| CC(C)c1ccc(CN2CCC(CNC(=O)c3cc(-c4cccc(Cl)c4)cs3)C2)cc1 (stereo not drawn) [TCMDC-134438] | 95.05% |  |
| CC(C)N1CCN(c2ccc(OCCCCN3CCN(c4cccc(Cl)c4Cl)CC3)cc2Cl)CC1 [TCMDC-136639] | -87.47% |  |
| Cc1cc([N+](=O)[O-])ccc1NC(=O)Nc1cccc(C(F)(F)F)c1 [TCMDC-124561] | -49.1% |  |
| CCCCCCCN1CC[C@@H](CCCc2ccnc3ccc(OCC4CCCNC4)cc23)[C@@H](CC)C1 (some centres unmarked) [TCMDC-139816] | 113% |  |
| CCN(CC)C(=O)c1cccc(C=Cc2ccc(-c3c(C)[nH]c(C)c(Cl)c3=O)cc2)c1 [TCMDC-135819] | 53.1% |  |
| CN(CCCN(C)c1cc(NC(=O)c2cccc(F)c2)ccn1)Cc1cccc(O)c1 [TCMDC-134952] | -21.83% |  |
| Fc1ccc2[nH]c(-c3ccccc3)nc2c1CN1CCC(N2CCCC2)CC1 [TCMDC-136310] | 4.53% |  |
| C[C@@H]1CC[C@H](NC(=O)[C@H](CC2CCCC2)NC(=O)N2CCNCC2)C(=O)CN1S(=O)(=O)c1ccccn1 [TCMDC-141571] | 57.62% |  |
| O=C(/C=C/c1ccccc1O)NC1CCC(CN2CCC(c3c[nH]c4ccccc34)CC2)CC1 (centres unmarked) [TCMDC-139705] |  | 20.65% |
| Oc1ccc2nc(N3CCNCC3)nc(NCCCc3ccccc3)c2c1 [TCMDC-138362] | -3.438% |  |
| O=C(Nc1ccc(C(F)(F)F)cc1)NC1CCN(c2ccnc3ccccc23)C1 (stereo not drawn) [TCMDC-133578] | 40.18% |  |
| O=C(C=Cc1ccccc1Br)NC1CCC(CN2CCC(c3c[nH]c4ccccc34)CC2)CC1 (centres unmarked) [TCMDC-139917] |  | 13.62% |
| COc1cccc(-c2csc(C(=O)NCC3CCN(Cc4ccc(C(C)(C)C)cc4)C3)c2)c1 (centres unmarked) [TCMDC-134447] | 100.1% |  |
| O=C(NCCCN(Cc1ccc(F)cc1)c1ccccn1)C(c1cc2ccccc2o1)N1CCN(C(c2ccccc2)c2ccccc2)CC1 (centres unmarked) [TCMDC-141022] | 15.04% |  |
| O=C(Nc1cc(C(F)(F)F)cc(C(F)(F)F)c1)Nc1cc(C(F)(F)F)cc(C(F)(F)F)c1 [TCMDC-123956] | -66.5% |  |
| CC(CC1CCCCC1)NCc1ccccc1OCCC(=O)N1CCCC1C(N)=O (centres unmarked) [TCMDC-140917] | -9.137% |  |
| CCCNC(=O)c1cncc(-c2ccc(CNC3Cc4ccccc4C3)cc2)c1 [TCMDC-134242] | -9.717% |  |
| COc1ccc(Nc2nccc(-c3ccc(NC(=O)c4cc5cc(F)ccc5[nH]4)cc3)n2)cc1 [TCMDC-133306] | 23.43% |  |
| CCCCNCc1cc(Cl)c2ccccc2c1O [TCMDC-137599] | 77.6% |  |

| SMILES | % Inhibition | % Inhibition (% Inhibition) |
| --- | --- | --- |
| COc1ccc2nccc(N(C)CC3(O)CCN(CCc4ccc5c(c4)OCCO5)CC3)c2n1 [TCMDC-141473] | 35.78% |  |
| CN(C)c1ccc(-c2csc(C(=O)NC3CCCCN(CCC(C)(C)C)C3)c2)cc1 (centres unmarked) [TCMDC-134487] | -62.75% |  |
| CC(C)(C)OC(=O)NCC(=O)N(Cc1ccccc1)Cc1ccccc1 [TCMDC-131954] | 1.715% |  |
| O=C(Cc1c[nH]cn1)Nc1ccc(-c2ccc(-c3nc4ccccc4[nH]3)s2)cc1 [TCMDC-136939] | -25.08% |  |
| O=C(/C=C/c1ccccc1Cl)NC1CCC(CN2CCC(c3c[nH]c4ccccc34)CC2)CC1 (centres unmarked) [TCMDC-139699] |  | 83.67% |
| Cc1cc2nc(-c3ccc(OCC(=O)NCc4cccc(C(F)(F)F)c4)cc3)[nH]c2cc1C [TCMDC-140439] | -1.946% |  |
| COc1ccc(-c2ccc(NC(=O)c3ccc(Cl)cc3)cc2)cc1CN1CCNCC1 [TCMDC-133338] | 93.69% |  |
| Cc1cc(Nc2ccc(C)c(C)c2)n2nc(C)nc2n1 [TCMDC-124418] | 9.818% |  |
| FC(F)(F)c1cc(Nc2ncnc3ccc(Br)cc23)ccc1OCc1ccccc1 [TCMDC-131923] | 9.607% |  |
| COc1ccc(-c2ccc(NC(=O)c3ccc(F)cc3)cc2)cc1CNC(C)C [TCMDC-132515] | 64.88% |  |
| c1ccc(C2CCC(N3CCC(N4CCN(c5ccccc5)CC4)CC3)CC2)cc1 (centres unmarked) [TCMDC-124572] | 20.28% |  |
| O=C(CC(=O)C(F)(F)F)c1ccccc1[N+](=O)[O-] [TCMDC-125884] | 22.33% |  |
| COc1ccc(N2CCN(CCCCNCc3ccc(NC(=O)c4cc(Cl)cc(Cl)c4)cc3)CC2)c(OC)c1 [TCMDC-138226] | 99.96% |  |
| CC1(C)N=C(N)N=C(N)N1OCCSc1ccc(Cl)c(Cl)c1 [TCMDC-131704] | 5.969% |  |
| FC(F)(F)c1cnc(Sc2nnc(-c3ccco3)o2)c(Cl)c1 [TCMDC-125006] | -49.8% |  |
| Cc1cc(C(=O)NC2CCN(Cc3ccccc3)CC2)ccc1-c1nc2cc(Cl)c(Cl)cc2[nH]1 [TCMDC-140081] | 10.28% |  |
| O=C(/C=C/c1ccccc1O)NC1CCC(CN2CCC(c3c[nH]c4ccccc34)CC2)CC1 (centres unmarked) [TCMDC-139720] |  | 84.95% |
| CN1CCC(N2CCN(Cc3ccc(-c4ccc(-c5nc6ccc(F)cc6[nH]5)s4)cc3)CC2)CC1 [TCMDC-133859] | 93.67% |  |
| Cn1ccnc1CNC(=O)c1ccc(-c2ccc(-c3nc4cc(C(F)(F)F)ccc4[nH]3)s2)cc1 [TCMDC-132353] | 3.481% |  |
| CN1CCN(CC2(Nc3nccc(NCc4ccc(Cl)cc4Cl)n3)CCCCC2)CC1 [TCMDC-135114] | 73.23% |  |
| Oc1ccc(-c2nc3c(N4CCN(Cc5ccccc5)CC4)cccc3n2C2CCNCC2)cc1 [TCMDC-132125] | 4.567% |  |
